Data: PubChem BioAssay AID463190 (Sanford-Burnham Center for Chemical Genomics, 2010)
The whole screen tested about 330,000 compounds, of which about 7,300 (2.2%) were called active. Only a selection was taken, and actives are over-represented in it overall. A number with no mark means an inactive call.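 Rule for the calls: active = inhibition of at least 40%; inactive = the rest.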

test: growth inhibitors of tim10-1 mutant yeast, primary screen, luminescence, uHTS (AID 463190);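 note: mutant grown at 25 °C; 0% = DMSO wells with yeast and 100% = wells holding no yeast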; settings: S. cerevisiae tim10-1 ts strain growth, BacTiter-Glo, 24 h; at 20 µM; stronger effect = higher value

Row | SMILES | inhibition
1 | CCC(C)(C)NC(=O)C(c1ccc(OC)cc1)N(C(=O)CCC(=O)Nc1cc(C)on1)c1ccc(OC)cc1OC (configuration not stated) | 6.97%
2 | C=CCNC(=O)CC12CC3CC(C1)CC(CC(=O)NCC=C)(C3)C2 | 9.8%
3 | COc1ccc(C(=O)NC2(C(F)(F)F)NC(=O)N(CCCc3ccccc3)C2=O)c(OC)c1OC (configuration not stated) | 22.9%
4 | CCCn1nc(C(=O)NNC(=O)CCOc2ccccc2OCC)c2ccccc2c1=O | 17.6%
5 | COc1ccc(C(=O)Nc2ccccc2C(=O)N/N=C/c2ccc(O)c(OC)c2)cc1 | 97% (active)
6 | CC1=C/C(=N\OS(=O)(=O)c2ccccc2)C=CC1=O | 76.6% (active)
7 | CCCCOC(=O)CCCc1ccc([N+](=O)[O-])cc1[N+](=O)[O-] | 28.7%
8 | COc1ccc(N2CCN(C(=O)CCNC(=O)c3ccc(Br)cc3)CC2)cc1 | 12.6%
9 | COc1cccc(NS(=O)(=O)c2ccc3[nH]cc(C(=O)NCCCOC(C)C)c(=O)c3c2)c1 | 19.3%
10 | Cc1cc(Nc2ccc(Br)cc2)nc2ccccc12 | 29.6%
11 | COCc1cc(=O)[nH]c(-c2ccc(C(F)(F)F)cc2)n1 | -4.56%
12 | CCCCCCCC(=O)NC(Nc1ccccc1OC)C(Cl)(Cl)Cl (configuration not stated) | -1.41%
13 | CCOc1ccc(C2=CC(c3ccccc3)n3ncnc3N2)cc1 (configuration not stated) | 25.5%
14 | COCCNC(=S)N/N=C/c1c(C)[nH]c2ccccc12 | 16.2%
15 | COc1ccc(CN2CCN(Cc3ccc(OC)c(OC)c3OC)CC2)cc1 | -1.36%
16 | COc1cc(Cl)c(C)cc1NC(=O)CSc1nnc(-c2cccnc2)n1Cc1ccco1 | 22.4%
17 | CCOC(=O)C1Nc2ccc(C(F)(F)F)cc2C2C=CCC12 (configuration not stated) | 26.6%
18 | Cc1ccc(-c2csc(-c3cc(C)on3)n2)cc1 | 11.2%
19 | CC1CN(C(=O)c2ccc([N+](=O)[O-])s2)CC(C)O1 (configuration not stated) | 17.2%
20 | Cc1c(C)n2c(SCC(=O)N3CCCC3)nnc2[nH]c1=O | 0.597%
21 | CCOC(=O)c1ccc(N2C(=O)CC(N3CCN(C(=O)c4ccccc4)CC3)C2=O)cc1 (configuration not stated) | 20%

Row | SMILES | inhibition
22 | COc1ccc(-c2nc3ccccc3c(=O)n2CCc2ccc(O)cc2)cc1 | 25.8%
23 | Cc1ccoc1C(=O)Nc1cccc(Oc2ccccc2)c1 | 49.3% (active)
24 | C=CCCC(=O)Nc1nc(C)c(-c2csc(Nc3ccc(Cl)cc3)n2)s1 | 41.2% (active)
25 | CCCc1[nH]nc2c1C(c1ccc(OC)c(Cn3nc(C)c(Br)c3C)c1)C(C#N)=C(N)O2 (configuration not stated) | 11.3%
26 | COCCOC(=O)C1=C(C)N=c2s/c(=C\c3cccs3)c(=O)n2C1c1cccs1 (configuration not stated) | 15.4%
27 | O=[N+]([O-])c1cc(C(F)(F)F)ccc1NN=C1CCCC1 | -6.28%
28 | CNC(=O)c1csc(-c2ccccc2)n1 | 8.44%
29 | COc1ccc(NC(=O)/C(Cl)=C(/Cl)S(=O)Cc2ccc(C)cc2)cn1 (configuration not stated) | 30.1%
30 | CC(C)CNS(=O)(=O)c1ccc(CCC(=O)NCc2ccc(Cl)cc2)cc1 | 8.22%
31 | CSC(=S)N/N=C/c1c[nH]c2ccccc12 | 54.2% (active)
32 | Cc1ccccc1CC1(CO)CCCN(C(=O)c2cc(-c3ccccc3)no2)C1 (configuration not stated) | 42.6% (active)
33 | O=C(O)c1ccn(COc2ccc(Br)cc2)n1 | -4%
34 | CCCCN(C)CCNC(=O)C1CCCN(S(=O)(=O)c2cccc3nsnc23)C1 (configuration not stated) | 8.01%
35 | COc1cc(C2C(C(=O)Nc3ccccc3OC)=C(C)Nc3ncnn32)ccc1O (configuration not stated) | 8.15%
36 | Nc1ccccc1/C=N\N=C/c1ccccc1N | 7.02%
37 | O=C(NCC1CCCO1)c1cc2c(s1)CCCC2 (configuration not stated) | -4.36%
38 | CCn1c(/C=C/c2ccc([N+](=O)[O-])o2)nc2ccccc2c1=O | 69.9% (active)
39 | CCN(CC)C(=O)c1sc2nc(-c3ccccc3)ccc2c1N | 21%
40 | Cc1cccc(NC(=S)Nc2ccc3cn[nH]c3c2)c1 | 15.4%
41 | O=[N+]([O-])/C=C/c1ccc2c(ccn2Cc2ccccc2)c1 | -97.4%
42 | CCOC(=O)c1c(-c2cccc(N)c2)cn2ccccc12 | 10.5%

Row | SMILES | inhibition
43 | CC(=O)C1=C(O)C(=O)N(c2cccnc2)C1c1ccc([N+](=O)[O-])cc1 (configuration not stated) | 0.316%
44 | C[C@H](NC(=O)OC(C)(C)C)c1nnc(SCC(=O)Nc2ccc(Br)cc2)o1 | 20.6%
45 | COc1ccccc1C(=O)NNC(=O)c1ccc(NC(=O)c2ccccc2)cc1 | -9.84%
46 | Cc1cc(C)nc(SCC(=O)c2ccc(Cl)cc2)n1 | 7.83%
47 | Cn1ncc(Br)c1C(=O)NCc1cccs1 | 1.74%
48 | COc1ccc(OCC(=O)NNC(=O)C2CCC2)cc1 | -8.95%
49 | CC(C)(CNC(=O)c1cc(=O)[nH]c2ccccc12)N1CCOCC1 | -7.73%
50 | CCOc1ccccc1/C=c1\sc2nc(-c3ccco3)nn2c1=O | 54.3% (active)
51 | Cc1c(C(=O)NCCN2CCOCC2)sc2nc(-c3ccc(F)cc3)cn12 | 4.04%
52 | Cc1ccc(N2C(=O)CC(Sc3ncn[nH]3)C2=O)cc1 (configuration not stated) | 30.2%
53 | Cc1[nH]n(-c2ccc([N+](=O)[O-])cc2)c(=O)c1C=NCCN1CCN(C(=O)c2ccccc2F)CC1 | 42.3% (active)
54 | COc1ccc(C(=O)C2CCCN(C(=O)c3ccc(OC)o3)C2)c(C)c1 (configuration not stated) | 20.5%
55 | COc1ccc(C2CC(c3ccc(C)cc3)Nc3ncnn32)cc1 (configuration not stated) | 31.2%
56 | CCCCCCC(=O)N(O)C1CC(=O)N(c2ccccc2)C1=O (configuration not stated) | 33.7%
57 | COc1cc([N+](=O)[O-])ccc1NC(=O)COC(=O)CCOc1ccc(C)cc1 | 50.3% (active)
58 | CCc1ccc(-c2cc3c(=O)n(CC(=O)NCCCN4CCN(Cc5ccccc5)CC4)nc(C)n3n2)cc1 | 43.7% (active)
59 | C/C(=N/NC(=S)Nc1ccccc1)c1ccc2c(c1)OCO2 | 36.6%
60 | Cc1ccc(C(=O)NC(=S)Nc2ccccc2C)cc1 | 40.5% (active)
61 | Cc1onc(NC(=O)c2ccc([N+](=O)[O-])o2)c1Br | 42.4% (active)
62 | COc1ccc(OC)c(-c2c(=O)n(OCc3ccccc3Br)c3ccccc3[n+]2[O-])c1 | 47.1% (active)
